# Measurements reported in PubChem BioAssay AID1159580 (chemical genetic matrix, 2015).
# Out of some 5,500 compounds screened, about 2,000 (36%) were called active. Roughly 18% stayed inconclusive and do not appear here. The list shows a part of the results. Unmarked numbers belong to inactive results. Rule as the data show it: active = normalized growth mostly below about 0.91 (no sharp cut-off); inconclusive = no clear call, values can overlap the other calls; inactive = mostly above about 0.92.
# Assay: chemical genetic growth profiling, strain panel (AID 1159580);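 also: tested at 20 µM; growth read once vehicle control cultures reached saturation at 30 °C; 1 = growth at the plate median or of vehicle wells; lower values mean less growth of the strain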
# Conditions: S. cerevisiae deletion strains, growth OD
# [1] = locus YAR019C, strain CDC15, hits give low values
# [2] = locus YBL105C, strain PKC1, hits give low values
# [3] = locus YBR135W, strain CKS1, hits give low values
# [4] = locus YBR136W, strain MEC1, hits give low values
# [5] = locus YBR160W, strain CDC28, hits give low values
# [6] = locus YDL017W, strain CDC7, hits give low values
# [7] = locus YDL028C, strain MPS1, hits give low values
# [8] = locus YDL101C, strain DUN1, hits give low values
# [9] = locus YDL108W, strain KIN28, hits give low values
# [10] = locus YDL132W, strain cdc53, hits give low values
# [11] = locus YDL214C, strain PRR2, hits give low values
# [12] = locus YDR052C, strain DBF4, hits give low values
# [13] = locus YDR054C, strain cdc34, hits give low values
# [14] = locus YDR226W, strain ADK1, hits give low values
# [15] = locus YDR477W, strain SNF1, hits give low values
# [16] = locus YER123W, strain YCK3, hits give low values
# [17] = locus YER133W, strain GLC7, hits give low values
# [18] = locus YFL009W, strain cdc4, hits give low values
# [19] = locus YFL029C, strain CAK1, hits give low values
# [20] = locus YFR003C, strain YPI1, hits give low values
# [21] = locus YFR019W, strain FAB1, hits give low values
# [22] = locus YFR028C, strain CDC14, hits give low values
# [23] = locus YGR040W, strain KSS1, hits give low values
# [24] = locus YGR052W, strain FMP48, hits give low values
# [25] = locus YGR092W, strain DBF2, hits give low values
# [26] = locus YHR030C, strain SLT2, hits give low values
# [27] = locus YHR079C, strain IRE1, hits give low values
# [28] = locus YHR082C, strain KSP1, hits give low values
# [29] = locus YHR205W, strain SCH9, hits give low values
# [30] = locus YIL147C, strain SLN1, hits give low values
# [31] = locus YJL095W, strain BCK1, hits give low values
# [32] = locus YJL128C, strain PBS2, hits give low values
# [33] = locus YJL157C, strain FAR1, hits give low values
# [34] = locus YJR016C, strain ILV3, hits give low values
# [35] = locus YJR066W, strain TOR1 (second series), hits give low values
# [36] = locus YJR066W, strain TOR1, hits give low values
# [37] = locus YKL048C, strain ELM1, hits give low values
# [38] = locus YKL067W, strain YNK1, hits give low values
# [39] = locus YKL101W, strain HSL1, hits give low values
# [40] = locus YKL193C, strain SDS22, hits give low values
# [41] = locus YKL203C, strain TOR2, hits give low values
# [42] = locus YLR113W, strain HOG1, hits give low values
# [43] = locus YLR133W, strain CKI1, hits give low values
# [44] = locus YLR403W, strain SFP1, hits give low values
# [45] = locus YML070W, strain DAK1, hits give low values
# [46] = locus YMR001C, strain CDC5, hits give low values
# [47] = locus YMR205C, strain PFK2 (second series), hits give low values
# [48] = locus YMR277W, strain FCP1, hits give low values
# [49] = locus YNL006W, strain LST8, hits give low values
# [50] = locus YNL020C, strain ARK1, hits give low values
# [51] = locus YNL161W, strain CBK1, hits give low values
# [52] = locus YNL183C, strain NPR1, hits give low values
# [53] = locus YNL207W, strain RIO2, hits give low values
# [54] = locus YNL222W, strain SSU72, hits give low values
# [55] = locus YNL307C, strain MCK1 (second series), hits give low values
# [56] = locus YOL078W, strain AVO1, hits give low values
# [57] = locus YOL136C, strain PFK27, hits give low values
# [58] = locus YOR061W, strain CKA2, hits give low values
# [59] = locus YOR119C, strain RIO1, hits give low values
# [60] = locus YOR231W, strain MKK1, hits give low values
# [61] = locus YOR329C, strain SCD5, hits give low values
# [62] = locus YPL031C, strain PHO85, hits give low values
# [63] = locus YPL153C, strain RAD53, hits give low values
# [64] = locus YPL204W, strain HRR25, hits give low values
# [65] = locus YPL209C, strain IPL1, hits give low values
# [66] = locus YPL256C, strain CLN2, hits give low values
# [67] = locus YPR025C, strain CCL1, hits give low values
# [68] = locus YPR106W, strain ISR1, hits give low values
# [69] = locus YPR111W, strain DBF20, hits give low values
# [70] = strain NNK1, hits give low values
# [71] = strain TSCII, hits give low values
smiles,measurement,setting,value
O=S(=O)(Nc1ccccc1Oc1ccccc1)c1ccc(-c2ccno2)s1,normalized growth,[1],0.974
same,normalized growth,[2],0.961
same,normalized growth,[3],0.966
same,normalized growth,[4],0.968
same,normalized growth,[5],0.961
same,normalized growth,[6],0.969
same,normalized growth,[7],0.965
same,normalized growth,[8],0.968
same,normalized growth,[9],0.972
same,normalized growth,[10],0.964
same,normalized growth,[11],0.916
same,normalized growth,[12],0.978
same,normalized growth,[13],0.965
same,normalized growth,[14],0.968
same,normalized growth,[15],0.943
same,normalized growth,[16],0.911
same,normalized growth,[17],0.964
same,normalized growth,[18],0.96
same,normalized growth,[19],0.96
same,normalized growth,[20],0.969
same,normalized growth,[21],0.97
same,normalized growth,[22],0.963
same,normalized growth,[23],0.929
same,normalized growth,[24],0.976
same,normalized growth,[25],0.916
same,normalized growth,[26],0.961
same,normalized growth,[27],0.954
same,normalized growth,[28],0.98
same,normalized growth,[29],0.933
same,normalized growth,[30],0.969
same,normalized growth,[31],0.962
same,normalized growth,[32],0.953
same,normalized growth,[33],0.924
same,normalized growth,[34],0.964
same,normalized growth,[35],0.919
same,normalized growth,[36],1
same,normalized growth,[37],0.932
same,normalized growth,[38],0.941
same,normalized growth,[39],0.893
same,normalized growth,[40],0.962
same,normalized growth,[41],0.982
same,normalized growth,[42],0.769 (active)
same,normalized growth,[43],0.914
same,normalized growth,[44],0.891
same,normalized growth,[45],0.906
same,normalized growth,[46],0.968
same,normalized growth,[47],0.948
same,normalized growth,[48],0.965
same,normalized growth,[49],0.973
same,normalized growth,[50],0.924
same,normalized growth,[51],0.968
same,normalized growth,[52],0.954
same,normalized growth,[53],0.966
same,normalized growth,[54],0.961
same,normalized growth,[55],0.932
same,normalized growth,[56],0.963
same,normalized growth,[57],0.908
same,normalized growth,[58],0.921
same,normalized growth,[59],0.995
same,normalized growth,[60],0.888
same,normalized growth,[61],0.968
same,normalized growth,[62],0.944
same,normalized growth,[63],0.93
same,normalized growth,[64],0.927
same,normalized growth,[65],0.965
same,normalized growth,[66],0.873
same,normalized growth,[67],0.971
same,normalized growth,[68],0.946
same,normalized growth,[69],0.929
same,normalized growth,[70],0.948
same,normalized growth,[71],0.967
Cc1ccc(-n2cccc2)c(NS(=O)(=O)c2ccc(-c3ccno3)s2)c1,normalized growth,[1],0.94
same,normalized growth,[2],0.947
same,normalized growth,[3],0.944
same,normalized growth,[4],0.953
same,normalized growth,[5],0.938
same,normalized growth,[6],0.957
same,normalized growth,[7],0.933
same,normalized growth,[8],0.958
same,normalized growth,[9],0.937
same,normalized growth,[10],0.943
same,normalized growth,[11],0.899
same,normalized growth,[12],0.962
same,normalized growth,[13],0.941
same,normalized growth,[14],0.929
same,normalized growth,[15],0.894
same,normalized growth,[16],0.868
same,normalized growth,[17],0.902
same,normalized growth,[18],0.93
same,normalized growth,[19],0.936
same,normalized growth,[20],0.957
same,normalized growth,[21],0.976
same,normalized growth,[22],0.94
same,normalized growth,[23],0.914
same,normalized growth,[24],0.898
same,normalized growth,[25],0.76
same,normalized growth,[26],0.667 (active)
same,normalized growth,[27],0.847
same,normalized growth,[28],0.888
same,normalized growth,[29],0.862
same,normalized growth,[30],0.941
same,normalized growth,[31],0.816
same,normalized growth,[32],0.891
same,normalized growth,[33],0.921
same,normalized growth,[34],0.941
same,normalized growth,[35],0.889
same,normalized growth,[36],0.816
same,normalized growth,[37],0.924
same,normalized growth,[38],0.885
same,normalized growth,[39],0.894
same,normalized growth,[40],0.941
same,normalized growth,[41],0.979
same,normalized growth,[42],0.774 (active)
same,normalized growth,[43],0.923
same,normalized growth,[44],0.915
same,normalized growth,[45],0.905
same,normalized growth,[46],0.947
same,normalized growth,[47],0.918
same,normalized growth,[48],0.93
same,normalized growth,[49],0.965
same,normalized growth,[50],0.939
same,normalized growth,[51],0.953
same,normalized growth,[52],0.9
same,normalized growth,[53],0.939
same,normalized growth,[54],0.943
same,normalized growth,[55],0.9
same,normalized growth,[56],0.941
same,normalized growth,[57],0.906
same,normalized growth,[58],0.906
same,normalized growth,[59],0.923
same,normalized growth,[60],0.833
same,normalized growth,[61],0.952
same,normalized growth,[62],0.896
same,normalized growth,[63],0.872
same,normalized growth,[64],0.883
same,normalized growth,[65],0.953
same,normalized growth,[66],0.791 (active)
same,normalized growth,[67],0.95
same,normalized growth,[68],0.932
same,normalized growth,[69],0.926
same,normalized growth,[70],0.938
same,normalized growth,[71],0.942
